Assay results reported in PubChem BioAssay (EPA / NIEHS).
Results filed as inconclusive are left out. Calls of active or inactive are those of the source. Rule for the calls: active = hit-call score of the fitted dose curve at least 0.9, where 1 is the maximum; inconclusive = response in the unintended direction; inactive = score below 0.9.

What follows are compounds tested against human Retinoic Acid Receptor gamma (RARg), RARG (gene 5916) (UniProt P13631) (assay: ATG_RARg_TRANS: Attagene TRANS-FACTORIAL HepG2 Assay for human Retinoic Acid Receptor gamma (RARg) (AID 2283009);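 for AC50: AC50 is for reporter induction above DMSO meaning RARg activation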).
human Retinoic Acid Receptor gamma (RARg), RARG (gene 5916), sequence (P13631 whole entry, looked up, the tested form may be a part): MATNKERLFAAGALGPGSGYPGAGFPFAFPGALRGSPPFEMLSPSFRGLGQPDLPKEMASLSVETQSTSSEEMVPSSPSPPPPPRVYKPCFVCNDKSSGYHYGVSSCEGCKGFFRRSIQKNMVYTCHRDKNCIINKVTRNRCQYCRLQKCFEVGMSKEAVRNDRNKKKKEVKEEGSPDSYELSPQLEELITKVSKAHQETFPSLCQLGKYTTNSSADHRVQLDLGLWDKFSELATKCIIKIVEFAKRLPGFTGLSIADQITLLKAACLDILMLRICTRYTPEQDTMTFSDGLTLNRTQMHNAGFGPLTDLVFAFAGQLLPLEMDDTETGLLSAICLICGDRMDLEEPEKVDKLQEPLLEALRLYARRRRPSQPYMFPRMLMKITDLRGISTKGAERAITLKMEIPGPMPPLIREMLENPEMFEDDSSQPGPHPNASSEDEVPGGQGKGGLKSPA
Outline: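 HepG2 transiently transfected with GAL4-UAS reporter units and chimeric NR-Gal4 constructs; 24 h compound exposure. Reporter mRNA quantified by RT-PCR, FAM labeling, HpaI digestion and capillary electrophoresis; gain-of-signal versus DMSO.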

outcome, inactive:
CC1=Nc2ccc3ccccc3c2C1(C)C
CC(=O)Oc1ccc(C(C)=O)cc1
COC(=O)c1ccc2cc(C(=O)OC)ccc2c1
CCCCCCCCCCCCCCCC(=O)OCC
COC(=O)/C=C\C(=O)O
COc1ccc([C@@H]2CC(=O)c3c(O)cc(O[C@@H]4O[C@H](CO[C@@H]5O[C@@H](C)[C@H](O)[C@@H](O)[C@H]5O)[C@@H](O)[C@H](O)[C@H]4O)cc3O2)cc1OC
CNC(=S)NN
C=C[Si](OC(C)=O)(OC(C)=O)OC(C)=O
Clc1nc2ccccc2s1
C#CC1(O)CC[C@H]2[C@@H]3CCC4=CCCC[C@@H]4[C@H]3CC[C@@]21C (some centres not stated)
C1=CCCC1
COc1cc(NC(=O)CC(C)=O)c(OC)cc1Cl
C=C(C)C(=O)OCCO
CC1=NN(c2cc(S(=O)(=O)O)ccc2Cl)C(=O)C1N=Nc1ccccc1 (configuration not stated)

AC50, active:
CC(C)(c1cc(Br)c(OCCO)c(Br)c1)c1cc(Br)c(OCCO)c(Br)c1 454 nM

The compounds below were run against human RAR-related Orphan Receptor beta (RORb), RORB (gene 6096) (UniProt Q92753) (assay: ATG_RORb_TRANS: Attagene TRANS-FACTORIAL HepG2 Assay for human RAR-related Orphan Receptor beta (RORb) (AID 2283010)).
human RAR-related Orphan Receptor beta (RORb), RORB (gene 6096), sequence (Q92753 whole entry, looked up, the tested form may be a part): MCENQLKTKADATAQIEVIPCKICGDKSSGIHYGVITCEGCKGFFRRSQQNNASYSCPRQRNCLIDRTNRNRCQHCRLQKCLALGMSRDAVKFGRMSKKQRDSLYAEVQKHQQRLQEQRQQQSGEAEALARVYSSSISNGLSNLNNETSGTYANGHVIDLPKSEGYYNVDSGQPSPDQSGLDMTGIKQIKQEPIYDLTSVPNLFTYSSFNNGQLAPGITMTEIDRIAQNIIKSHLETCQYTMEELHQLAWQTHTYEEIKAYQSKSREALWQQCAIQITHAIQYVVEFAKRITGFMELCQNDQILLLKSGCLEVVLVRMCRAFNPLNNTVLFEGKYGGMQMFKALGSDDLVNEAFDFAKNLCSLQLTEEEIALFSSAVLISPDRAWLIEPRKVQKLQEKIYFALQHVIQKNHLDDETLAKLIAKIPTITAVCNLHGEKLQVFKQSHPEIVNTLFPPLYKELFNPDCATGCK
Outline: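 HepG2 cells transiently transfected with GAL4-UAS reporter units expressing chimeric NR-Gal4 protein; reporter mRNA measured 24 h after dosing by RT-PCR, 6-FAM labelling and capillary electrophoresis. Gain-of-signal fitted relative to DMSO baseline.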

outcome, inactive:
O=C(O)CCCCCCCCCC(=O)O
CCCCC(CC)COC(=O)c1ccccc1O (configuration not stated)
COC(=O)c1ccc2cc(C(=O)OC)ccc2c1
FC(F)(F)C(=NOCC1OCCO1)c1ccc(Cl)cc1
CC(C)c1ccc(C#N)cc1
CCCCCCCCCCOC(C)=O
Cc1ccc2oc(=O)ccc2c1
C=C[Si](OC(C)=O)(OC(C)=O)OC(C)=O
COc1cc(NC(=O)CC(C)=O)c(OC)cc1Cl
CCO[Si](C)(OCC)OCC
C=C(C)C(=O)OCCO
Cc1cc(C)c(C(=O)O)c(C)c1
